Records with an inconclusive call do not appear. Entries that show only a call come without a potency. Activity calls are given as the source filed them. Calls come from the whole dose curve; tested in HEK293 reporter line.

The nature of the assay: qHTS for Inhibitors of the Functional Ribonucleoprotein Complex (vRNP) of Lassa (LASV) Arenavirus: LASV Primary Screen - GLuc reporter signal (AID 1347082). Note: nearly all actives have a fitted effect of over 60% in size. Conditions: LASV minigenome vRNP, Gaussia luciferase reporter; series mostly up to 57.5 µM.
Take `CN1C[C@H]2c3ccccc3Oc3ccc(Cl)cc3[C@@H]2C1`: the Potency entry was “inactive”. With `COc1cc(NCc2ccc3nc(N)nc(N)c3c2C)cc(OC)c1OC`, the Potency entry is “inactive”.

In the case of `COC(=O)C(c1ccccc1Cl)N1CCc2sccc2C1` (stereo not drawn), the Potency result was “inactive”. The value for `CC1(C)O[C@@H]2[C@@H](CO[C@@]3(COS(N)(=O)=O)OC(C)(C)O[C@@H]23)O1` was “inactive”; that for `COc1nc(N)nc2c1ncn2[C@@H]1O[C@H](CO)[C@@H](O)[C@@H]1O` was “inactive”.

In the case of `CC(C)[N+](C)(CCOC(=O)C1c2ccccc2Oc2ccccc21)C(C)C`, the Potency entry is “inactive”.

Turning to `CCCNC(=O)NS(=O)(=O)c1ccc(Cl)cc1`, the Potency result is “inactive”. `CN1CCc2cccc3c2[C@H]1Cc1ccc(O)c(O)c1-3`: the Potency entry is “inactive”. Then `Oc1cn2c(n1)Nc1ccc(Cl)c(Cl)c1C2`, with “inactive”; and `CN(CCOc1ccc(NS(C)(=O)=O)cc1)CCc1ccc(NS(C)(=O)=O)cc1`, with “inactive”.

In the case of `CCCc1nc2c(C)cc(-c3nc4ccccc4n3C)cc2n1Cc1ccc(-c2ccccc2C(=O)O)cc1`, the Potency entry is “inactive”. With `CN(C)CC[C@@H](c1ccc(Br)cc1)c1ccccn1`, the Potency result was “inactive”. The value for `Cc1ccccc1C(=O)Nc1ccc(C(=O)N2CCCC(O)c3cc(Cl)ccc32)c(C)c1` (stereo not drawn) was “inactive”; that for `Clc1ccc2c(c1)C(N1CCNCC1)=Nc1ccccc1O2` was “inactive”. The value for `CC(C)(C)C(=O)OCOP(=O)(COCCn1cnc2c(N)ncnc21)OCOC(=O)C(C)(C)C` was “inactive”; that for `Cc1cn([C@H]2C=C[C@@H](CO)O2)c(=O)[nH]c1=O` was “inactive”; that for `CN1CCN(C2=Nc3ccccc3Oc3ccc(Cl)cc32)CC1` was “inactive”.

`Cc1ncc([N+](=O)[O-])n1CCO`: the Potency entry was “inactive”. As to `CCC(=O)O[C@H]1[C@H](O[C@@H]2[C@@H](C)[C@H](O[C@H]3C[C@@](C)(OC)[C@@H](O)[C@H](C)O3)[C@@H](C)C(=O)O[C@H](CC)[C@@](C)(O)[C@H](O)[C@@H](C)C(=O)[C@H](C)C[C@@]2(C)O)O[C@H](C)C[C@@H]1N(C)C`, the Potency entry was “inactive”. Then `CN1CCC[C@@H]1Cc1c[nH]c2ccc(CCS(=O)(=O)c3ccccc3)cc12`, with “inactive”.

On to `O=C1CCC(N2C(=O)c3ccccc3C2=O)C(=O)N1` (stereo not drawn), for which the Potency result is “inactive”. As to `COc1c(C)c2c(c(O)c1C/C=C(\C)CCC(=O)OCCN1CCOCC1)C(=O)OC2`, the Potency result was “inactive”.

In the case of `CC(=O)N(O)CCCCCNC(=O)CCC(=O)N(O)CCCCCNC(=O)CCC(=O)N(O)CCCCCN`, the Potency entry was “inactive”.

In the case of `CO/N=C1\CN(c2nc3c(cc2F)c(=O)c(C(=O)O)cn3C2CC2)CC1CN` (stereo not drawn), the Potency entry is “inactive”. The value for `CCC(C)n1ncn(-c2ccc(N3CCN(c4ccc(OC[C@H]5CO[C@](Cn6cncn6)(c6ccc(Cl)cc6Cl)O5)cc4)CC3)cc2)c1=O` (stereo partly drawn) was “inactive”. The value for `COC1=CC(=O)C[C@@H](C)[C@]12Oc1c(Cl)c(OC)cc(OC)c1C2=O` was “inactive”; that for `Cn1c(=O)c2c(ncn2CC(O)CO)n(C)c1=O` (stereo not drawn) was “inactive”. The value for `Clc1ccc(C(c2ccccc2Cl)C(Cl)Cl)cc1` (stereo not drawn) was “inactive”; that for `CC(C)n1c(/C=C/[C@@H](O)C[C@@H](O)CC(=O)O)c(-c2ccc(F)cc2)c2ccccc21` was “inactive”; that for `CN(C)CCOC(C)(c1ccccc1)c1ccccn1` (stereo not drawn) was “inactive”.

Take `COc1ccccc1OCC(O)COC(N)=O` (stereo not drawn): the Potency entry was “inactive”. The value for `CC(C)NCC(O)COc1cccc2[nH]ccc12` (stereo not drawn) was “inactive”; that for `CC(=O)O[C@]1(C(C)=O)CC[C@H]2[C@@H]3C=C(Cl)C4=CC(=O)[C@@H]5C[C@@H]5[C@]4(C)[C@H]3CC[C@@]21C` was “inactive”; that for `C[C@@H]1C[C@H]2[C@@H]3CCC4=CC(=O)C=C[C@]4(C)[C@@]3(F)[C@@H](O)C[C@]2(C)[C@@]1(O)C(=O)CO` was “inactive”. As to `NCCCC(O)(P(=O)(O)O)P(=O)(O)O`, the Potency result was “inactive”. Consider `CCN(C)C(=O)Oc1cccc([C@H](C)N(C)C)c1`, for which the Potency result was “inactive”. As for `CC[C@@]1(c2ccccc2)NC(=O)N(C)C1=O`, the Potency result was “inactive”. As for `O=C(O)CCNC(=O)c1ccc(N=Nc2ccc(O)c(C(=O)O)c2)cc1`, the Potency result is “inactive”.

These data come from PubChem BioAssay (NCATS).
